Assay outcomes from PubChem BioAssay.
Compounds with a hit are over-represented: about 5.3% of the library has one in this group of screens.
PostGolgi ctrl: growth inhibition of yeast control strain, primary screen, counter-screen for post-Golgi transport modulator project; inhibition, % at 10 µM; efflux-deficient yeast background strain, growth absorbance A615, 16 h; actives 5% (n = 98,000)
Measles CPE: compounds protecting cells from measles virus cytopathic effect, primary screen, measles RdRp inhibitor project, single point, MLSMR library, absorbance. protection (pct of control), % at 4 µM. actives 1.5% (n = 140,000). Measles virus-infected cells, CPE protection; in the data active = protection mostly above about 24%, no sharp cut-off; inactive = mostly below about 26%
MT1-MMP txn act: MT1-MMP promoter reporter activation – cell-based, luciferase luminescence, primary screen; actives 0.16% (n = 86,000); HT1080 MT1-MMP promoter luciferase reporter, overnight; stronger effect = higher value; AID 750, 2007; activation factor at 10 µM;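 active = activation factor of at least 2 for MT1-MMP transcription at 10 µM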
PostGolgi yeast: phenotypic screen on post-Golgi transport, primary screen; post-Golgi transport phenotypic cell assay; inhibition, % at 10 µM; actives 0.9% (n = 98,000); AID 739, 2007;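 also: yeast cells grown in 1536-well plates; yeast grown about 18 h at 30C before absorbance read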
A number is an active result. Rule as the data show it, unless noted: active = inhibition above about 30%; inactive = the rest.

How did C/C(=N\N=c1/scc(C)n1Cc1ccco1)c1cccc([N+](=O)[O-])c1 do in these assays?
Measles CPE: inactive

What do the screens show for `Cc1cccc(NC(=O)C2CCCN2/C=C/C(=O)C(F)(F)F)c1C` (centres undefined)?
Measles CPE: inactive

How did CC(=O)Nc1cccc(NC(=O)Nc2ccc(C(C)=O)cc2)c1 do in these assays?
PostGolgi ctrl: inactive; Measles CPE: 44; MT1-MMP txn act: inactive; PostGolgi yeast: inactive

What do the screens show for `CC(C)(Nc1ccccc1)C(=O)c1ccccc1`?
Measles CPE: 31.5

How did COC(=O)[C@@H](NC(=O)NC(C)CCc1ccccc1)C(C)C (some centres undefined) do in these assays?
PostGolgi ctrl: inactive; Measles CPE: inactive; MT1-MMP txn act: inactive; PostGolgi yeast: inactive

Results for CSc1ccccc1NC(=O)CN(c1cc(C)cc(C)c1)S(C)(=O)=O ?
PostGolgi ctrl: inactive; Measles CPE: inactive; MT1-MMP txn act: inactive; PostGolgi yeast: inactive

What do the screens show for `COc1ccc(NC(=O)c2cccs2)cc1`?
Measles CPE: inactive; MT1-MMP txn act: inactive

How did COc1ccc(-c2ccnc3nc(Sc4ncc(C(F)(F)F)cc4Cl)nn23)cc1 do in these assays?
PostGolgi ctrl: 39.7; Measles CPE: inactive; PostGolgi yeast: inactive

How did O=C(c1nc2ncccn2n1)N1CCN(c2ccc(F)cc2)CC1 do in these assays?
PostGolgi ctrl: inactive; Measles CPE: inactive; MT1-MMP txn act: inactive; PostGolgi yeast: inactive

How did Clc1ccc(Cn2c(-c3cccnc3Cl)nc3ccccc32)cc1 do in these assays?
PostGolgi ctrl: inactive; Measles CPE: 33; PostGolgi yeast: inactive

Results for Cc1nc(CSc2ccc(Cl)cc2)cc(NCc2ccccc2)n1 ?
PostGolgi ctrl: inactive; Measles CPE: inactive; MT1-MMP txn act: inactive; PostGolgi yeast: inactive

How did O=C(CN1C(=O)C2C3c4ccccc4C(c4ccccc43)C2C1=O)Nc1ccccc1C(=O)O (centres undefined) do in these assays?
Measles CPE: inactive

What do the screens show for `COc1ccnc(Oc2ccc(C)cc2)c1C#N`?
PostGolgi ctrl: inactive; Measles CPE: 67; PostGolgi yeast: inactive

Results for COc1ccnc(Oc2ccc3ccccc3c2)c1C#N ?
PostGolgi ctrl: inactive; Measles CPE: inactive; PostGolgi yeast: inactive

How did CCCCCCCC(=O)OCC(O)CO (centres undefined) do in these assays?
Measles CPE: 91; MT1-MMP txn act: inactive

How did CCN(CC)c1ccc(-c2nn3c(-c4n[nH]c5c4CCC5)nnc3s2)cc1 do in these assays?
PostGolgi ctrl: 43; Measles CPE: inactive; MT1-MMP txn act: inactive; PostGolgi yeast: inactive

Results for CCCn1c(/N=C/c2ccc3c(c2)OCO3)nc2ccccc21 ?
PostGolgi ctrl: inactive; Measles CPE: 32; MT1-MMP txn act: inactive; PostGolgi yeast: inactive

How did CCCCNC(=O)c1sc(=S)n2c1[nH]c(=O)c1ccccc12 do in these assays?
PostGolgi ctrl: 44; Measles CPE: inactive; MT1-MMP txn act: inactive; PostGolgi yeast: inactive

Results for COC(=O)[C@H](C)NC(=O)NC1CCCc2ccccc21 (some centres undefined) ?
PostGolgi ctrl: inactive; Measles CPE: 56; MT1-MMP txn act: inactive; PostGolgi yeast: inactive

How did O=C1CC(N2CCOCC2)C(=O)N1Cc1ccc(N2CCCC2=O)cc1 (centres undefined) do in these assays?
PostGolgi ctrl: inactive; Measles CPE: 42; MT1-MMP txn act: inactive; PostGolgi yeast: inactive

Results for N#Cc1c(N2CCN(C(=O)c3ccccc3)CC2)nc(-c2ccccc2)c2c1CCCC2 ?
PostGolgi ctrl: inactive; Measles CPE: inactive; MT1-MMP txn act: inactive; PostGolgi yeast: 57

How did Cc1nc(NC(=O)c2ccc(Cl)cc2)sc1-c1csc(Nc2cccc(F)c2)n1 do in these assays?
PostGolgi ctrl: inactive; Measles CPE: inactive; PostGolgi yeast: inactive

Results for CCOc1ccccc1OCCCC(=O)Nc1sccc1C(N)=O ?
Measles CPE: inactive

Results for COc1cccc(OC)c1NC(=O)CN1CCC(NC(=O)c2cccc(F)c2)CC1 ?
Measles CPE: inactive; MT1-MMP txn act: inactive

What do the screens show for `O=C(CSc1nc(-c2ccco2)cc(C(F)(F)F)n1)N1CCN(c2ccc(Cl)cc2)CC1`?
Measles CPE: 70; MT1-MMP txn act: inactive

What do the screens show for `c1ccc(Cc2nn3c(C4COc5ccccc5O4)nnc3s2)cc1` (centres undefined)?
PostGolgi ctrl: inactive; Measles CPE: inactive; MT1-MMP txn act: inactive; PostGolgi yeast: inactive

Results for CCc1cccc(CC)c1NC(=O)CSc1nc2ccc(N3C(=O)C4C5C=CC(C5)C4C3=O)cc2s1 (centres undefined) ?
PostGolgi ctrl: 30; Measles CPE: inactive; PostGolgi yeast: inactive

How did COc1ccc(Nc2nc3ccccc3nc2NS(=O)(=O)c2cccs2)cc1 do in these assays?
PostGolgi ctrl: 35; Measles CPE: inactive; MT1-MMP txn act: inactive; PostGolgi yeast: inactive

What do the screens show for `COC(=O)c1ccc(C(NC(=O)OCc2ccccc2)/C(=C/[C@@H](C)C(=O)Nc2ccc(OC)cc2)c2cccnc2)cc1` (some centres undefined)?
MT1-MMP txn act: inactive

What do the screens show for `COCCN1C(=O)c2oc3ccccc3c(=O)c2C1c1ccc(O)c(OC)c1` (centres undefined)?
PostGolgi ctrl: inactive; Measles CPE: inactive; PostGolgi yeast: inactive

Results for CC1CCCCC1NS(=O)(=O)c1ccc(S(=O)(=O)NCc2ccncc2)cc1 (centres undefined) ?
PostGolgi ctrl: inactive; Measles CPE: 39; MT1-MMP txn act: inactive; PostGolgi yeast: inactive

What do the screens show for `CC(=O)N1CC=CC1(CC(C)C)C(=O)NCc1ccccn1` (centres undefined)?
MT1-MMP txn act: inactive

Results for COc1ccc(NC(=O)CSc2nc3c(c(=O)n2-c2ccc(F)cc2)SCC3)cc1 ?
PostGolgi ctrl: inactive; Measles CPE: inactive; MT1-MMP txn act: inactive; PostGolgi yeast: inactive

How did CN1CCN(c2nc(-c3ccncc3)nc3ccccc23)CC1 do in these assays?
PostGolgi ctrl: inactive; Measles CPE: inactive; MT1-MMP txn act: inactive; PostGolgi yeast: inactive

What do the screens show for `CC(CCc1ccccc1)NC(=O)/C=C/c1ccccc1` (centres undefined)?
PostGolgi ctrl: 40; Measles CPE: inactive; PostGolgi yeast: inactive

How did C1CCC(c2nn3c(-c4n[nH]c5c4CCC5)nnc3s2)CC1 do in these assays?
PostGolgi ctrl: inactive; Measles CPE: inactive; MT1-MMP txn act: inactive; PostGolgi yeast: inactive

What do the screens show for `CCCc1ccc(OCC(O)CN2CCN(c3ccccc3)CC2)cc1` (centres undefined)?
PostGolgi ctrl: 85; Measles CPE: inactive; MT1-MMP txn act: inactive; PostGolgi yeast: 72

Results for Cc1ccc(NC(=O)NNC(=O)Cn2nc(-c3ccccc3)c(-c3ccccc3)c(C#N)c2=O)cc1 ?
PostGolgi ctrl: inactive; Measles CPE: inactive; PostGolgi yeast: inactive

How did COc1ccc(CN2CCN(CC(O)Cn3c4ccccc4c4ccccc43)CC2)cc1 (centres undefined) do in these assays?
Measles CPE: inactive

How did Cc1ccccc1Oc1cccc(C(=O)/C(C#N)=C/N(C)C)c1 do in these assays?
PostGolgi ctrl: inactive; Measles CPE: inactive; MT1-MMP txn act: inactive; PostGolgi yeast: inactive

What do the screens show for `Cc1ccc(S(=O)(=O)NNC(=O)C(O)(c2ccccc2C)c2ccccc2C)cc1`?
Measles CPE: inactive

How did CCn1c2c(c3cc(OCC(C)C)ccc31)CCCC2=O do in these assays?
Measles CPE: inactive; MT1-MMP txn act: inactive

Results for COc1cccc(CN2C(=O)C3(C(C#N)=C(N)OC4=C3C(=O)CCC4)c3ccccc32)c1 (centres undefined) ?
PostGolgi ctrl: inactive; Measles CPE: inactive; MT1-MMP txn act: inactive; PostGolgi yeast: 34
